Screens from PubChem BioAssay.
In the library only some 3.3% were active in any assay of this set; here they are far more common.
MBD2 inh: inhibitors of human MBD2 binding to methylated oligonucleotide; TR-FRET; inhibition, % at 4.4 µM; 0.31% of 370,000 active; AID 686964; in the data active = inhibition above about 13%
PfG6PD inh: PfG6PD (Plasmodium falciparum) enzyme inhibition; PfGluPho enzyme, NADPH resazurin-diaphorase fluorescence; inhibition, % at 20 µM; 0.78% of 350,000 active; AID 504690;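 active = inhibition reaching at least a set limit at 20 µM in the primary screen, cut at about 59% in these data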;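 also: 0% = DMSO wells with substrate and 100% = DMSO wells lacking glucose-6-phosphate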
UHRF1 binding: human UHRF1 methylated DNA binding inhibitors | inhibition, % at 4.4 µM | AID 687016 | Q96T88 | UHRF1 binding to methylated oligo, TR-FRET | 0.75% of 370,000 active; in the data active = inhibition above about 21%;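 also: UHRF1 SRA domain binding a hemimethylated CpG hairpin DNA probe; 0% = median of test compound wells and 100% = reference inhibitor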
M18AAP inhibitor: blocks P. falciparum M18 aspartyl aminopeptidase; AID 1822; recombinant PfM18AAP, H-Glu-NHMec fluorogenic cleavage; 1.2% of 290,000 active; inhibition, % at 7.35 µM;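 active = inhibition above the campaign mean inhibition over all tested compounds plus 3 SD, cut at about 28% in these data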;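 also: 0% = plate median of test compound wells and 100% = 2 mM ZnCl2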
PRMT1 inh: inhibitors of human PRMT1; Q99873; recombinant PRMT1, activity-based probe fluorescence polarization; inhibition, % at 2.79 µM; 1.3% of 370,000 active; AID 652257;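 active = inhibition above about 21% made by adding two undisclosed values, limit read from the data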
Target sequence (Q99873 whole entry, looked up): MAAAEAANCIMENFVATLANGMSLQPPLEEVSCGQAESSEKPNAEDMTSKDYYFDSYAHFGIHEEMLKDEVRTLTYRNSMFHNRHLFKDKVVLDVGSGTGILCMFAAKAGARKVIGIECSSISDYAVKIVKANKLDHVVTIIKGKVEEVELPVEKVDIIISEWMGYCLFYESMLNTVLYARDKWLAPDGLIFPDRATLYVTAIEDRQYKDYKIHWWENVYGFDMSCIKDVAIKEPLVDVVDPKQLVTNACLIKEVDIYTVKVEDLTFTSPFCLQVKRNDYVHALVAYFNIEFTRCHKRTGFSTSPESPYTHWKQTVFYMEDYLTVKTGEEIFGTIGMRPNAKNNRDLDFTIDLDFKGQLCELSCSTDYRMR
* = called active by the depositor; · = not tested or not shown.

SMILES	MBD2 inh	PfG6PD inh	UHRF1 binding	M18AAP inhibitor	PRMT1 inh
CCOC(=O)c1c(N)sc(C(O)(C(F)(F)F)C(F)(F)F)c1-c1ccc(OC)cc1OC	-3	8	25*	3	1
CC(=O)c1ccc(OCc2cn(CC(=O)c3ccc(O)cc3)nn2)c(C)c1	11	21	23*	·	2
Cc1cccc(CSC2=NCCN2C(=O)c2ccc(Br)o2)c1	-5	-7	46*	-5	-4
CC(C)C(=O)Nc1cccc(N2CCN(CCCN3C(=O)C4CCCCN4C3=O)CC2)c1 (stereo not drawn)	5	-4	23*	·	-2
COC(=O)[C@@]1(Cc2ccc(F)cc2)[C@H]2c3cc(C(=O)N(C)C)n(Cc4ccc(C)o4)c3C[C@H]2CN1C(=O)c1ccccc1	-2	·	-1	·	22*
CCCC(=O)Nc1ccc(C(=O)NN=C(C2CC2)C2CC2)cc1	4	2	2	-1	-5
COC(=O)CCC(=O)OC1(C)C(=O)C2=CN(Cc3ccc4c(c3)OCO4)C(c3ccc(OC)cc3)=CC2=C(Br)C1=O (stereo not drawn)	·	67*	·	·	·
CN(C)/C=C/C(=O)c1cnc(-c2cccc(Cl)c2)s1	1	8	0	6	-2
COC(=O)[C@]12C[C@H](CC(=O)N3CCN(C(=O)C4CC4)CC3)C(=O)N(Cc3ccco3)C1=C[C@H](C(C)(C)C)O[C@@H]2C	0	·	7	·	6
CCCCCC(=O)NC(=S)Nc1ccccc1C(=O)OC	12	-7	24*	3	2
CCC(C)(C)n1nnnc1C(c1cc2cc(C)ccc2[nH]c1=O)N1CCCC1 (stereo not drawn)	-10	7	-11	10	22*
O=[N+]([O-])c1ccc(-c2ccc(C=Nc3cccc4ccccc34)o2)cc1	-6	28	-11	17	22*
S=c1[nH]nc(Nc2ccccc2Cl)s1	4	31	-2	13	23*
O=C(NNC(=O)c1cc2ccccc2cc1O)c1cccs1	0	-24	2	29*	3
Cc1cc(Br)cn2c(Cc3ccccc3)c(-c3cccc(Cl)c3)nc12	11	·	8	·	9
COc1ccc(-c2cn3c(C)c(C(=O)Nc4cccc(C)n4)sc3n2)cc1	-2	62*	1	9	6
CCCCn1c(-c2cccnc2)n[nH]c1=S	8	18	7	30*	1
Cc1cccn2c(=O)c(/C=C(\C#N)S(=O)(=O)c3ccccc3)c(N3CCC(C(N)=O)CC3)nc12	2	-1	-2	-2	3
CCCn1nc([N+](=O)[O-])c(C(C#N)c2nc3ccccc3o2)c(Cl)c1=O (stereo not drawn)	-1	-1	-9	1	22*
COc1ccc(-c2c(NC(=O)CC(C)C)n(C)c3ccccc3c2=O)cc1OC	-1	1	-4	1	1
CN(C)c1ccc(NC(=O)CSc2nnc(-c3ccco3)c(-c3ccco3)n2)cc1	-2	56	-10	31*	12
CCn1c(COc2ccccc2)nnc1SCC(=O)Nc1ccc(S(=O)(=O)Nc2cc(C)nc(C)n2)cc1	-6	·	0	·	-4
O=C(Nc1cccc(S(=O)(=O)N2CCOCC2)c1)c1ccc2ccccc2n1	1	10	22*	4	6
CC(=O)c1cc2c(cc1NC(=O)C1CN(C(C)=O)c3ccccc3O1)OCO2 (stereo not drawn)	1	10	0	·	3
O[C@H](COc1ccc(Cl)cc1)CN1CCC(C(O)(c2ccccc2)c2ccccc2)CC1	0	·	-1	·	-7
SMILES	MBD2 inh	PfG6PD inh	UHRF1 binding	M18AAP inhibitor	PRMT1 inh
Cc1cc(C)c(S(=O)(=O)Nc2ccc(O)cc2)cc1C	·	33	·	-5	·
N/C(=N\OC(=O)c1ccccc1F)c1cccc([N+](=O)[O-])c1	1	0	4	-3	1
Cc1ccc(C(=O)N2CCC(C)CC2)cc1C	0	-21	1	2	0
COCCCOc1ccnc(CS(=O)c2nc3ccccc3[nH]2)c1C (stereo not drawn)	0	17	1	31*	11
Cc1onc(-c2ccccc2Cl)c1C(=O)Nc1ncn[nH]1	-4	-8	-3	54*	1
CCCCCN(C(=O)CCC(=O)OCC(=O)N1CCCCC1)c1c(N)n(CCCC)c(=O)[nH]c1=O	-7	-2	0	-1	6
CCOc1ccc(C2C(C(=O)c3ccco3)=C(O)C(=O)N2CCCn2ccnc2)cc1OC (stereo not drawn)	-3	8	-7	8	0
CC1OC23CCCCC2C(C#N)(C(=N)O3)C1(C#N)C#N (stereo not drawn)	2	2	3	6	7
CCN(CC)CCn1c2c(c(SCC(=O)Nc3ccccc3Cl)nc1=O)CCC2	4	-6	3	·	-2
O=C(O)CCNc1ccc(NCCC(=O)O)c2c1C(=O)c1ccccc1C2=O	2	3	40*	13	27*
CC1(C)Cc2c(c(N3CCOCC3)nc3sc(-c4ccc(C(=O)O)o4)c(N)c23)CO1	-2	14	-4	9	4
